A word on the inhibition: it is the relative decrease from the control value, in per cent.

Out of some 220,000 compounds screened, about 910 (0.41%) were called active. This is one part of a sample in which actives are shown more often than they occur.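 Rule for the calls: active = primary inhibition above the hit cutoff, then over 50% inhibition at one or more dose response concentrations (cut at about 23% in these data, passing the limit was not always enough); inconclusive = conflicting primary data, or primary hits not chosen for dose response; inactive = low primary inhibition, or under 50% at every dose.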 Measured potencies and affinities stand elsewhere.

In the experiment the target is Aminopeptidase N (Plasmodium falciparum (isolate 3D7)) (UniProt O96935). As to the kind of experiment: P. falciparum M1AAP inhibitors, biochemical, fluorogenic H-Leu-NHMec substrate, 1536-well (AID 1445).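 Note: plate controls were DMSO full reaction for no effect and no enzyme background for full effect.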 The following applies: recombinant M1AAP, H-Leu-NHMec fluorogenic kinetic assay; at 30 µM, hits give high values unless noted.
Aminopeptidase N (Plasmodium falciparum (isolate 3D7)), sequence (O96935 whole entry, looked up): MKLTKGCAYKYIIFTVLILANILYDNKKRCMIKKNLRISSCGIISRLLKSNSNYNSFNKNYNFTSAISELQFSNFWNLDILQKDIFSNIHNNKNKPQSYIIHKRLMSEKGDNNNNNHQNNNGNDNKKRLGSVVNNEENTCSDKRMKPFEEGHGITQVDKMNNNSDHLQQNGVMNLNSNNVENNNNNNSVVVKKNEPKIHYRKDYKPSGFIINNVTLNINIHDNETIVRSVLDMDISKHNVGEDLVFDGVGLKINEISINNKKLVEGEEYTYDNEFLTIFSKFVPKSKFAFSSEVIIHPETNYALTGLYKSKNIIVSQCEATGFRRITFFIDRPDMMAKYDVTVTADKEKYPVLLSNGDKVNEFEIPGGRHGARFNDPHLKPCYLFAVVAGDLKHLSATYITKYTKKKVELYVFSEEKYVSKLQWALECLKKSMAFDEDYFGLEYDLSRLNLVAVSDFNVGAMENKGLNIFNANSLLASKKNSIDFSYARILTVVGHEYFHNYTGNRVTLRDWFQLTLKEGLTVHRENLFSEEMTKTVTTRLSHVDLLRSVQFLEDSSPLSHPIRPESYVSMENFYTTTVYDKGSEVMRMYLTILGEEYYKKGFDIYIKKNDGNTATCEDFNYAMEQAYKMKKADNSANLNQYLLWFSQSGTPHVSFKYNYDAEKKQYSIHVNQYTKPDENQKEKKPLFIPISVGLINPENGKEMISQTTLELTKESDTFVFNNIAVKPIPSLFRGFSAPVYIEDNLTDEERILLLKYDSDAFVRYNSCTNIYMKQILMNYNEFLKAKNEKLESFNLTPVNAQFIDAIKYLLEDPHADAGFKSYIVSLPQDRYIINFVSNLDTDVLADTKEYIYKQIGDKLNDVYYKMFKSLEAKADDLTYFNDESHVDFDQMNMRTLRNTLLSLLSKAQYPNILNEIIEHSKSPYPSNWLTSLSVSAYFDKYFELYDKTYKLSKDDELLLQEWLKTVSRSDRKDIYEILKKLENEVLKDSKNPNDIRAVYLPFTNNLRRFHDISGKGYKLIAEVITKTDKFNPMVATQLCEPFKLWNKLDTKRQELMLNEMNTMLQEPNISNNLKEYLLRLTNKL
With `CCOC(=O)N1CCC(NC(=O)c2ccc3c(c2)sc2nc(-c4ccc(OC)cc4)cn23)CC1`, the inhibition was 6.96% (inactive). The value for `CC(=O)Nc1ccc(NC(C)=O)s1` was 2.97% (inactive). As for `O=C(N/N=C(\Cc1ncc[nH]1)c1ccccc1)c1cccnc1`, the inhibition is 16.6% (inactive).

As for `O=C(Cc1cccs1)Nc1nnc(-c2ccccc2)s1`, the inhibition was 8.23% (inactive). `Cc1c(/C=N/NC(=O)c2cc(C(C)(C)C)[nH]n2)c2ccccc2n1C`: the inhibition was 4.3% (inactive).

On to `C=CCNC(=S)Nc1ccc(C(N)=O)cc1`, for which the inhibition is 4.91% (inactive).

For the compound `Cc1ccsc1C1NC(=O)c2c(sc3c2CCN(C)C3)N1` (stereo not drawn), the inhibition was 25.9% (active).

With `COC(=O)Cc1c(C)c2ccc(OCC(C)=O)c(C)c2oc1=O`, the inhibition is 14.3% (inactive). For `O=C1OC(/C(=C\Nc2ccc(F)cc2F)[N+](=O)[O-])c2ccccc21` (stereo not drawn), the inhibition is 8.86% (inactive). The value for `O=C1c2cc(S(=O)(=O)NCCO)ccc2-c2ccc(S(=O)(=O)NCCO)cc21` was 2.13% (inactive).

As to `NC(=O)Cn1nc([N+](=O)[O-])nc1Oc1ccccc1C(=O)N1CCOCC1`, the inhibition is 3.73% (inactive). Under `CCN(CC)CCCN1C(=O)c2oc3ccccc3c(=O)c2C1c1cccs1` (stereo not drawn) stands 23.3% (active); under `CCC(CC)C(=O)NN(C(=O)c1ccncc1)C1CC(=O)N(c2ccccc2)C1=O` (stereo not drawn), 0.84% (inactive). On to `COc1ccc(S(=O)(=O)N2CCOCC2)cc1NC(=O)CO/N=C/c1ccccc1OC(F)F`, for which the inhibition is 8.16% (inactive). Consider `Cn1nnnc1Sc1c(Cl)cccc1[N+](=O)[O-]`, for which the inhibition was -3.63% (inactive). The value for `O=C(Nc1ccc2snnc2c1)N1CCSCC1` was 6.62% (inactive). Under `Cc1cccc(NC(=O)CSc2nc(-c3ccccc3)c(C#N)c(=O)[nH]2)c1C` stands 14.7% (inactive); under `CCCC(c1nnnn1CC1CCCO1)N1CCN(c2ccccc2)CC1` (stereo not drawn), 7.5% (inactive). In the case of `Cn1c(SCC(=O)N2CCOCC2)nnc1-c1cccc(NC(=O)c2ccccc2)c1`, the inhibition is 16.6% (inactive). Regarding `CCOc1ccc(N2C(=O)C(=O)/C(=C(/O)c3ccccc3)C2c2ccccc2[N+](=O)[O-])cc1` (stereo not drawn), the inhibition was 5.86% (inactive). The value for `CCN1C(=O)[C@H]2[C@H]3[C@H](O)[C@H](O)C/C(=N\O[C@H](C)c4cn([C@H](CO)Cc5ccccc5)nn4)[C@@H]3CC[C@H]2C1=O` was -7.3% (inactive). Under `COc1ccccc1NC(=O)CSc1nnc(-c2ccoc2C)n1CCc1ccccc1` stands 24.7% (active); under `CCn1c2ccccc2c2nnc(SCC(=O)Nc3c(C)n(C)n(-c4ccccc4)c3=O)nc21`, 0.94% (inactive); under `CCOc1ccccc1N(CC(=O)NCCOC)C(=O)CCC(=O)Nc1ccccn1`, -5.17% (inactive).

As for `CP(C)(=O)CCP(=O)(c1ccccc1)c1ccccc1`, the inhibition is 2.48% (inactive). Under `Cc1ccc(S(=O)(=O)N2CCN(C(=O)CC(C)(C)C)CC2)cc1` stands 3.77% (inactive); under `CCOC(=O)N1CCN(C(=O)COc2cc(=O)n(CC)c3ccccc23)CC1`, 3.47% (inactive); under `O=c1[nH]c2sc3c(c2c2nncn12)CCCC3`, 2.29% (inactive).

In the case of `O=C(N/N=C/c1ccc(-c2cccc([N+](=O)[O-])c2)o1)c1ccccc1O`, the inhibition was -18.1% (inactive). In the case of `CCCN=C(C)C1=C(O)c2ccccc2C1=O`, the inhibition was 3.71% (inactive). As for `CCCCCn1c(NC2CCCCC2)nc2c1c(=O)[nH]c(=O)n2C`, the inhibition was 9.39% (inactive).

In the case of `O=C(NCc1ccccc1)C1CCCN(S(=O)(=O)c2cccc3nonc23)C1` (stereo not drawn), the inhibition was 34.1% (inactive). In the case of `O=C(Cc1csc(-c2ccccc2)n1)NCc1ccccc1F`, the inhibition was 2.51% (inactive).

For `Cc1c(Cl)cccc1N1C(=O)CC(NNC(=O)c2cccnc2)C1=O` (stereo not drawn), the inhibition was 8.09% (inactive). As to `Cc1cc(NS(=O)(=O)c2ccccc2)c([N+](=O)[O-])cc1C`, the inhibition is 14% (inactive).

Turning to `O=C(Nc1ccccc1Cl)c1ccc2c(c1)N(Cc1ccc(F)cc1)C(=O)CS2=O` (stereo not drawn), the inhibition is 3.24% (inactive). The value for `CCOc1cc(/C=N/N=C2/NC(=O)C(CC(=O)O)S2)ccc1OCc1ccc(Cl)cc1` (stereo not drawn) was 9.38% (inactive); that for `O=C(CSc1ncn[nH]1)Nc1ccccc1-c1ccccc1` was -4.4% (inactive); that for `CC1(C)CC(=O)c2c(oc3ccc(NS(=O)(=O)c4cccc5cccnc45)cc23)C1` was 3.99% (inactive). In the case of `Cc1cc(SCC(=O)N2CCC(c3noc4ccc(F)cc34)CC2)nc2ccccc12`, the inhibition was 7.53% (inactive).

Turning to `Cc1ccnc(NS(=O)(=O)c2ccc(NC(=O)c3cncc(Br)c3)cc2)n1`, the inhibition was -0.33% (inactive). The value for `O=C1CN2C(=Nc3ccc(Br)cc3C2c2ccccc2)CCN1` (stereo not drawn) was 3.13% (inactive).

With `Cc1ccccc1C(=O)NC1CCN(CC(=O)NCc2ccc(F)cc2)CC1`, the inhibition is 3.39% (inactive). For the compound `COc1ccc(NC(=O)C2CCN(S(C)(=O)=O)CC2)cc1Cl`, the inhibition is 4.6% (inactive). Turning to `O=C(O)c1ccc(/C=N/NC(=O)c2cc(-c3ccc4c5c(cccc35)CC4)n[nH]2)cc1`, the inhibition is 13.5% (inactive).

For `CC(=O)Oc1c(-c2ccco2)oc2ccccc2c1=O`, the inhibition is 30.4% (inactive). Under `O=C(NCCc1nc2ccccc2[nH]1)/C(=C/c1ccco1)NC(=O)c1ccc(Br)cc1` stands 3.21% (inactive); under `Cc1ccc(C(=O)Nc2ccccc2C(=O)N2CCCCCC2)cc1`, 4.87% (inactive). Under `CC(C)(C)N/C=C(\C#N)S(=O)(=O)c1ccc(Br)cc1` stands -2.81% (inactive); under `COc1cc(OC)c2c(-c3ccccc3)cc(=O)oc2c1C(CC(=O)N1CCN(c2ccccc2)CC1)c1ccc2c(c1)OCO2` (stereo not drawn), 5.15% (inactive). Take `C=CCn1c(=O)c2ccccc2n2c(SCC(=O)Nc3sc(C)c(CC)c3C(=O)OCC)nnc12`: the inhibition is 1.54% (inactive).

In the case of `CS(=O)(=O)N(CC(=O)Nc1ccccc1C(=O)N1CCOCC1)c1ccc2c(c1)OCO2`, the inhibition was 24.9% (active). Take `CS(=O)(=O)N(CC(=O)Nc1ccccc1C(=O)N1CCOCC1)c1ccccc1`: the inhibition was -1.24% (inactive). For the compound `CS(=O)(=O)N(CC(=O)Nc1ccccc1C(=O)N1CCCC1)c1ccc2c(c1)OCO2`, the inhibition is 4.85% (inactive). Regarding `Cc1cc(C(=O)CSc2nnc(C3COc4ccccc4O3)n2C)c(C)n1-c1ccc(F)cc1` (stereo not drawn), the inhibition was 7.16% (inactive). Under `CCCOc1cccc(NC(=O)OC2CCN(C)CC2)c1` stands -1.59% (inactive); under `Cc1ccc(C(=O)Nc2ncc(Cc3ccc(F)cc3)s2)o1`, 3.37% (inactive); under `O=[N+]([O-])c1ccc(N/N=C\c2cccnc2)nc1`, 6.43% (inactive).

Consider `COc1ccc(C(=O)Nc2nc3nccc(-c4ccccc4)n3n2)cc1`, for which the inhibition was 0.22% (inactive). The value for `CCOC(=O)c1c(NC(=O)CSc2ncnc3ccccc23)sc(C)c1C` was 1.43% (inactive); that for `COC(=O)c1c(NC(=O)CSc2ccccc2N)sc(C)c1C` was 2.47% (inactive). The value for `O=c1[nH]c(/C(=N\O)c2ccccc2)no1` was 10.2% (inactive); that for `Cc1nnc(SCc2ccc(Cl)cc2Cl)[nH]c1=O` was 4.54% (inactive); that for `S=c1[nH]nc(-c2ccc(Br)cc2)n1Cc1ccco1` was 3.64% (inactive). Consider `Cn1cccc1Cc1nnc(SCC(=O)NC2CCCCC2)n1-c1ccc(F)cc1`, for which the inhibition is 6.82% (inactive). Under `COc1ccc2ccccc2c1C1CC(=O)N2CN(C)CSC2=C1C#N` (stereo not drawn) stands 16% (inactive); under `CCOc1ccccc1N1CSC2=C(C#N)C(c3c(OC)ccc4ccccc34)CC(=O)N2C1` (stereo not drawn), 18.2% (inactive); under `COc1ccc2ccccc2c1C1CC(=O)N2CN(C3CCCCC3)CSC2=C1C#N` (stereo not drawn), 28% (active).

In the case of `CCOc1ccccc1NC(=O)c1ccc(S(=O)(=O)N(C)C)cc1`, the inhibition was -1.64% (inactive).

With `COCc1nnc(NS(=O)(=O)c2ccc([N+](=O)[O-])cc2)s1`, the inhibition is 2.64% (inactive). The value for `Cc1ccc(C(=O)NCC(=O)OCC(=O)NCCc2ccccc2)s1` was 0.53% (inactive); that for `COc1cc(CNC(C)(C)C)cc(Br)c1OCc1cccs1` was 6.22% (inactive). Turning to `CCOC(=O)c1c(-c2ccccc2)csc1N1C(=O)Nc2ccccc2N1O`, the inhibition is 17% (inactive).

With `CCN1C(=S)SC(=O)C1=C1C=C(C)N(CCO)C(C)=C1`, the inhibition was 26.2% (active). The value for `O=C(O)CSCC(=O)Nc1ccc(-c2nc3ccccc3s2)cc1` was 7.28% (inactive). Under `CCOC(=O)c1ccc(-n2c(C)nc3ccccc3c2=O)cc1` stands 3.03% (inactive); under `O=C1C(C=Nc2ccccc2O)=C(O)c2ccccc21`, 20.6% (inactive); under `N#Cc1cc2c(nc1SCc1ccccc1)CCCC2`, 5.77% (inactive).

In the case of `O=C(c1cnc2n(c1=O)CCS2)N(c1ccccc1)C1CCCCC1`, the inhibition is 3.16% (inactive). The value for `Cc1cc(SCC(=O)N/N=C/c2ccc(O)cc2O)c(C)cc1Br` was 24% (active). Under `COc1ccc(N=C2NC(=O)/C(=C/c3ccco3)S2)cc1` stands 7.45% (inactive). Take `O=C(CCc1ccc(S(=O)(=O)N2CCOCC2)cc1)Nc1ccc(N2CCOCC2)cc1`: the inhibition was 3.54% (inactive). For the compound `COc1ccccc1Nc1nc(N)nc(CN2CCC(C)CC2)n1`, the inhibition is 3.95% (inactive). The value for `O=C(COc1ccccc1)NNC(=O)COc1ccc([N+](=O)[O-])cc1` was 0.69% (inactive); that for `C=C(Br)Cn1c(CCC)nc2ccccc21` was -1.16% (inactive). `COc1cc(C=O)ccc1OS(=O)(=O)c1ccc(NC(C)=O)cc1`: the inhibition is 7.57% (inactive). Turning to `Cc1cccc(NC(=O)CN2CCSc3ccccc32)c1`, the inhibition was 6.82% (inactive).

In the case of `O=C(NN1CCOCC1)c1sc2cccc(F)c2c1Cl`, the inhibition was 4.71% (inactive). Consider `O=C(O)c1ccc(N2C(=O)c3[nH]nc(-c4ccccc4)c3C2c2ccccc2)cc1` (stereo not drawn), for which the inhibition was 2.78% (inactive).

Turning to `N#C/C(=C\c1ccc(-c2cccc(Cl)c2)o1)C(=O)Nc1cccc2cccnc12`, the inhibition was -0.58% (inactive). Take `Cc1c(NC(=O)C(C)OC(=O)[C@@H](NC(=O)c2ccccc2)C(C)C)c(=O)n(-c2ccccc2)n1C` (stereo partly drawn): the inhibition was 11.4% (inactive). `Cc1ccc(CN2CCN(C(=O)C3CCC3)CC2)cc1`: the inhibition was 27.7% (active).

Take `COc1ccc(-c2cn(-c3cccc(C)c3)c(=O)[nH]2)cc1OC`: the inhibition was 0.73% (inactive).
